# Experimental data from PubChem BioAssay.
# Active and inactive are the calls of the source.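 How the source made its calls, unless noted: active means inhibition at or above 50% at 10 µM; inactive means inhibition below 50%.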
# What was measured:
# [1] = inhibitors of TNFa-induced NFkB p65 translocation, primary screen, imaging, HUVEC, MLSMR starter and 10KST1 sets (AID 438;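 active means inhibition above 20% together with a positive visual image hit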;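 further: compound added about 3h40 before a 20 min TNFalpha stimulation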;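 on inhibition: signal is the nuclear over cytoplasmic p65 intensity ratio per well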); settings: HUVEC TNFa-induced p65 nuclear translocation; cell count: measured here: nuclei count (cytotoxicity indicator), at 2.08 µM; inhibition: at 2 µM, stronger effect = higher value, 0% TNFa-plus-vehicle, 100% no-TNFa wells
# [2] = reduction of polyQ htt aggregates in cells – imaging, exon1htt(103Q)mCFP cells, high-content imaging, primary screen (AID 483;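 active means visual image review flags a hit and inhibition of aggregation exceeds 20%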;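 further: compound exposure lasted 3 days before fixation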;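 on nuclei count: percent of the per-plate median nuclei count of sample wells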); settings: exon1htt(103Q)mCFP cell line, aggregate imaging, at 2 µM; inhibition of aggregation: stronger effect = higher value; nuclei count: measured here: cell count, toxicity
# [3] = endothelial E-selectin expression blockers – imaging, HUVEC, immunofluorescence, MLSMR starter and 10KST1 sets, primary screen (AID 487;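 active means visually confirmed hit in the image check and inhibition above 20%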;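 on inhibition: signal is fraction of cell area covered by stained E-selectin grains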;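 on nuclei count: 100% = median nuclei count of all wells on the same plate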); settings: HUVEC TNFalpha-induced E-selectin immunofluorescence imaging, at 2 µM; inhibition: stronger effect = higher value; nuclei count: measured here: cell number, toxicity
# [4] = target: Voltage-gated potassium channel subunit beta-2 (Rattus norvegicus) (UniProt P62483); experiment: inhibitors of rat Kvbeta2 reductase activity – biochemical, NADPH fluorescence, primary screen (AID 622;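 active means fluorescence slope higher than the sample average by over 3 SD, cut at about -0.22 in these data, passing the limit was not always enough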;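 further: slope of raw intensity against log time taken from 70 to 1610 s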); settings: recombinant KvBeta, 4-cyanobenzaldehyde reduction, at 10 µM, stronger effect = higher value
# [5] = target: Voltage-gated potassium channel subunit beta-2 (Rattus norvegicus) (UniProt P62483); experiment: enhancers of rat Kvbeta2 NADPH turnover – biochemical, NADPH fluorescence, primary screen (AID 623;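 active means NADPH fluorescence slope more negative than the mean of all samples by about 3 SD, 99.7% confidence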;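 further: fluorescence intensity change per second fitted from 20 to 320 s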); settings: Recombinant KvBeta, NADPH fluorescence decrease slope, 10 min; at 10 µM; stronger effect = lower value
# [6] = target: Alpha-2C adrenergic receptor (Homo sapiens) (UniProt P18825); experiment: compounds altering alpha2C-coupled GIRK flux – cell-based, HEK293 alpha2C/GIRK1/2, thallium flux, primary screen (AID 624;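 active means fluorescence slope after compound addition differing from the mean of all screened samples at 99.7% confidence, in either direction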;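 further: slope of fluorescence ratio to pre-addition baseline per second over 15 to 24 s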); settings: thallium flux BTC fluorescence, at 10 µM, actives lie on both sides
# [7] = blockers of RIG-like receptor reporter activation – cell-based, Sendai virus stimulus, luciferase, 10K MLSCN set, TLR/RLR signaling modifier project, primary screen (AID 602276); settings: HEK293 RL24 IRF3 luciferase reporter, at 10 µM, stronger effect = higher value;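 further: firefly luciferase from ISG56 promoter only with Renilla not read in this screen; 0% = Sendai virus plus DMSO and 100% = medium plus DMSO without virus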
# [8] = TLR3 IRF3 reporter activation blockers – cell-based, poly I:C stimulus, luciferase, 10K MLSCN set, primary screen (AID 602277;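 active means inhibition of the reporter signal at or above 50%; inactive means inhibition below 50%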); settings: HEK293-TLR3 RL24 IRF3 luciferase reporter, at 10 µM, stronger effect = higher value
# Sequence of Voltage-gated potassium channel subunit beta-2 (Rattus norvegicus) (P62483 whole entry, looked up): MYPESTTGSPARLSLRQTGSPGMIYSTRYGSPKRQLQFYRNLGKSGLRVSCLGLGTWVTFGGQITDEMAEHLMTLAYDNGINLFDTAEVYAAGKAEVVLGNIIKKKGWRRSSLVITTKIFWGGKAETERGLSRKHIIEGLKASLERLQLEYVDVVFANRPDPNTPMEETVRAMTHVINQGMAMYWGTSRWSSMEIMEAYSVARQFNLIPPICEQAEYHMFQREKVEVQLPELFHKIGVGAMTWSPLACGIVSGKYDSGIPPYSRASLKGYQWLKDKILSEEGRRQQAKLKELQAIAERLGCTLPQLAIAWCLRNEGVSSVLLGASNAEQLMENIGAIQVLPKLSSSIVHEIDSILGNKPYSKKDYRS
# Sequence of Alpha-2C adrenergic receptor (Homo sapiens) (P18825 whole entry, looked up): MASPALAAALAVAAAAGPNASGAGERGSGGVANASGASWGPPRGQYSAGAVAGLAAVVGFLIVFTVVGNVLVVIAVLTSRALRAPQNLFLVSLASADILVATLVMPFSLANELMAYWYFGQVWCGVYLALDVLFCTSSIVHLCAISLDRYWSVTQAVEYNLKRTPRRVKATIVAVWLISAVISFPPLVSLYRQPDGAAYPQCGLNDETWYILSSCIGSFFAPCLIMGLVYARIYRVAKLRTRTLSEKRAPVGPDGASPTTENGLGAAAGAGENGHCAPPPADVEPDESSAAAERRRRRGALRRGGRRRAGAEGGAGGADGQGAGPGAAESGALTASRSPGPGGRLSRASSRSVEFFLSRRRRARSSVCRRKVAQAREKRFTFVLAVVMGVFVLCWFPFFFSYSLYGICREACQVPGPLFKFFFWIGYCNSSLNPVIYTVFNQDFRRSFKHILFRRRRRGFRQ
SMILES,cell count [1],inhibition [1],inhibition of aggregation [2],nuclei count [2],inhibition [3],nuclei count [3],fluorescence slope [4],NADPH fluorescence slope [5],slope [6],inhibition [7],inhibition [8]
CCOC(=O)CSC1=C(C#N)C(c2ccc(C)o2)CC(=O)N1 (centres undefined),557,14.4% (inactive),29.1% (inactive),3.4%,-60% (inactive),95%,-0.511 (inactive),-2e-05 (inactive),0.00803 (inactive),10.4% (inactive),87.6% (active)
COc1ccc(-n2c(SCC#N)nc3ccccc3c2=O)cc1,314,-4.7% (inactive),-15.4% (inactive),105%,-11% (inactive),118%,-0.491 (inactive),7e-05 (inactive),0.00655 (inactive),-8.69% (inactive),-76.1% (inactive)
O=C(NCc1nnc(SCC(=O)N2CCC(Cc3ccccc3)CC2)o1)c1ccccc1F,574,-0.4% (inactive),4.4% (inactive),112%,5.1% (inactive),110%,-0.549 (inactive),-5.6e-05 (inactive),0.00657 (inactive),-4.5% (inactive),8.45% (inactive)
CCCS(=O)(=O)N1CCCC(C(=O)NC2CCCC(C)C2C)C1 (centres undefined),357,-0.5% (inactive),7.4% (inactive),92.6%,-13.1% (inactive),105%,-0.551 (inactive),2.2e-05 (inactive),0.00599 (inactive),9.58% (inactive),-2.45% (inactive)
Cc1ccc(NC(=O)C2CCCN2S(=O)(=O)c2cccc3cccnc23)cc1F (centres undefined),577,-1.1% (inactive),3.5% (inactive),71.6%,-56.2% (inactive),100%,-0.55 (inactive),-3.9e-05 (inactive),0.00633 (inactive),9.99% (inactive),33.6% (inactive)
CN(C)c1oc(-c2ccccc2Cl)nc1C#N,302,4.3% (inactive),-4.3% (inactive),90.7%,6% (inactive),109%,-0.433 (inactive),-0.000102 (inactive),0.00458 (inactive),6.71% (inactive),-0.158% (inactive)
CC1(C)CC(=O)c2sc(NS(C)(=O)=O)nc2C1,638,-10.5% (inactive),-16.8% (inactive),104%,-56.1% (inactive),106%,-0.533 (inactive),-4.4e-05 (inactive),0.00519 (inactive),18.2% (inactive),27.8% (inactive)
COc1ccc(-c2cc(C(F)(F)F)nc(N3CCN(c4ccc(F)cc4)CC3)n2)cc1OC,827,-10.7% (inactive),-2.4% (inactive),105%,-107% (inactive),122%,-0.52 (inactive),2.2e-05 (inactive),0.00763 (inactive),-20.5% (inactive),-7.7% (inactive)
CCCCCOC(=O)C1=C(C)N(C)C(=O)NC1c1cc(Br)c(O)c(OC)c1 (centres undefined),563,-9.9% (inactive),-39.7% (inactive),105%,25.8% (inactive),105%,-0.624 (inactive),5.7e-06 (inactive),0.0067 (inactive),1.53% (inactive),21.1% (inactive)
O=C(CSc1nnc(-c2ccncc2)n1-c1ccc(F)cc1)NC(=O)NCc1ccco1,537,-13.7% (inactive),-9.8% (inactive),100%,-65.7% (inactive),149%,-0.46 (inactive),-0.000317 (inactive),0.00513 (inactive),10.1% (inactive),15.2% (inactive)
Cn1cccc1Cc1nnc(SCC(=O)Nc2ccccc2F)n1-c1ccc(F)cc1,878,-2.3% (inactive),-8.8% (inactive),108%,-44.3% (inactive),113%,-0.561 (inactive),-8.8e-05 (inactive),0.00608 (inactive),5.41% (inactive),24.9% (inactive)
CC1=C(C(=O)NC2CCCC(C)C2C)C2(CCCCC2)OC1=O (centres undefined),515,3.3% (inactive),18.1% (inactive),64.9%,-37.4% (inactive),114%,-0.598 (inactive),-6.8e-07 (inactive),0.00687 (inactive),-0.153% (inactive),17.7% (inactive)
COc1ccc(-c2nc3c(c(SCC(=O)N4CCOCC4)n2)COC(C)(C)C3)cc1,510,23.4% (active),-8.2% (inactive),100%,33% (inactive),117%,-0.387 (inactive),1.1e-05 (inactive),0.00848 (inactive),12.6% (inactive),19.9% (inactive)
c1ccc(-c2cnc(CSc3ncnc4sccc34)o2)cc1,308,2.9% (inactive),27.8% (inactive),86.4%,-7.2% (inactive),109%,-0.272 (inactive),-1.7e-05 (inactive),0.00879 (inactive),-9.6% (inactive),-51.1% (inactive)
